Among the data in PubChem BioAssay are composite z-score, composite Z-score and z-score values, retold here.

One experiment has as its target Albumin (Bos taurus) (UniProt P02769). The experiment can be described thus: compounds binding labelled BSA control protein – biochemical, small-molecule microarray, Alexa647 label, 635/667 nm fluorescence, artefact control for SMM control protein annotation, profiling panel (AID 1118).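 Further: score merges 667 nm emission intensity and signal-to-noise per printed compound spot.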 The conditions noted are these: BSA-A647 binding, fluorescence 635 nm, higher = more signal.

A short description of experiment [1]: probe aXIP binding to arrayed compounds – biochemical, NeuroSMM set, 635/667 nm fluorescence, primary screen (AID 1119).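 Further: probe is the protein aXip251-270 applied at 1 µg/mL to compound-printed slides; binding of probe to printed compounds measured as 667 nm fluorescence plus signal to noise.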 The conditions noted are these: small-molecule microarray, higher = more signal, called active from +8 up or from −8 down.
A short description of experiment [2]: probe aNOTCH3 binding on compound microarray – biochemical, small-molecule microarray, 635/667 nm fluorescence, primary screen (AID 1120).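 Further: probe is a biotin-tagged antibody raised against NOTCH3 rather than NOTCH3 protein; score merges spot fluorescence near 667 nm with spot signal to noise.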 The conditions noted are these: higher = more signal.
Experiment [3] in a line: probe aNOTCH2 binding on compound microarray – biochemical, small-molecule microarray, 635/667 nm fluorescence, primary screen (AID 1121).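 Further: score merges feature fluorescence read at 667 nm with its signal to noise.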 The conditions noted are these: higher = more signal.
In experiment [4] the target is Carbonic anhydrase 2 (Homo sapiens) (UniProt P00918). In words: compounds binding carbonic anhydrase 2 – biochemical, small-molecule microarray, Alexa647-labelled CAII, profiling panel (AID 1122). The conditions noted are these: CAII-A647 binding fluorescence, higher = more signal.
Experiment [5] is described as follows: COS7 lysate on small-molecule microarray, probe aHis, 635 nm (AID 1123).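 Further: z-score combines 667nm fluorescence intensity with signal-to-noise per printed compound spot.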 The conditions noted are these: COS7 cell lysate, fluorescence, higher = more signal.
Experiment [6] is described as follows: probe aLAP1 signal on lysate-treated microarray – cell lysate, small-molecule microarray, COS7 lysate, primary screen (AID 1124).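 Further: lysate comes from COS7 cells expressing LAP1 and is applied at 0.3 µg/mL; score merges spot fluorescence near 667 nm with signal-to-noise over triplicate slides.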 The conditions noted are these: probe aLAP1, fluorescence, higher = more signal.
The next experiment deals with Sam68 (KHDRBS1). The experiment can be described thus: compounds binding KHDRBS1 protein – biochemical, small-molecule microarray, 635 nm fluorescence, primary screen (AID 1125).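 Further: score merges 667 nm channel intensity with signal to noise over triplicate slides.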 The conditions noted are these: higher = more signal.
Experiment [7] deals with Chordin-like protein 2 (CHRDL2). The experiment can be described thus: compounds binding chordin-like 2 – biochemical, small-molecule microarray, 635 nm fluorescence, primary screen (AID 1126).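 Further: printed compound slides probed with Chrdl2 protein at 4 µg/mL for 1 h at 4 C; score merges 667 nm emission intensity with signal to noise over three replicate slides.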 The conditions noted are these: fluorescence 635 nm, higher = more signal.
For experiment [8], the target named is Concanavalin-A (Canavalia ensiformis) (UniProt P02866). In words: compounds binding concanavalin A lectin – biochemical, small-molecule microarray, Alexa647 label, 635 nm, artefact control for SMM control protein annotation, primary screen (AID 1127).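 Further: z combines 667 nm emission intensity with signal-to-noise across three replicate slides.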 The conditions noted are these: ConA-A647 binding fluorescence, higher = more signal.
Concanavalin-A (Canavalia ensiformis), sequence (P02866 whole entry, looked up): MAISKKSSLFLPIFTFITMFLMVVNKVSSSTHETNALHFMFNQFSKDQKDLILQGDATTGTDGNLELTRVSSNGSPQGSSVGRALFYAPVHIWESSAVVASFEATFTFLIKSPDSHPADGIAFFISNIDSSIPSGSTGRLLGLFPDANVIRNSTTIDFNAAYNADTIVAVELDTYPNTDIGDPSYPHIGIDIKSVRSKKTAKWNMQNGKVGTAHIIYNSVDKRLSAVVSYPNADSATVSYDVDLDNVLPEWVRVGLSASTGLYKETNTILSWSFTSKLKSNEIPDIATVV
The nature of experiment [9]: compounds binding Alexa647 anti-His antibody – biochemical, small-molecule microarray, 635 nm fluorescence, artefact control for SMM control protein annotation, primary screen (AID 1128).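 Further: score merges feature fluorescence with signal-to-noise for each printed compound spot.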 The conditions noted are these: higher = more signal.
Experiment [10] deals with Human papillomavirus type 1a E7 protein (residues 1-88). The experiment can be described thus: HPV1a E7 small-molecule binders, primary screen, biochemical, small-molecule microarray, residues 1-88, 635 nm (AID 1129). The conditions noted are these: small-molecule microarray binding, fluorescence 635 nm; higher = more signal.
Experiment [11] has as its target Focal adhesion kinase 1 (Homo sapiens) (UniProt Q05397). The experiment can be described thus: PTK2 protein binding on printed compound slides – biochemical, small-molecule microarray, 635/667 nm fluorescence, BSA, DTT, primary screen (AID 1130).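 Further: composite of spot emission at 667 nm and signal to noise over triplicate slides.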 The conditions noted are these: 635 nm fluorescence, higher = more signal.
Experiment [12] concerns Fibrinogen (Alexa647-labelled). The experiment can be described thus: Alexa647-fibrinogen binding to printed small molecules – biochemical, small-molecule microarray, 635/667 nm fluorescence, artefact control for SMM control-protein annotation, profiling panel (AID 1131).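 Further: z-score merges 667 nm fluorescence with per-spot signal-to-noise over triplicate slides.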 The conditions noted are these: fibrinogen-A647 binding fluorescence, higher = more signal.
Experiment [13] addresses Follistatin (Homo sapiens) (UniProt P19883). In words: FST protein binding to printed compounds – biochemical, small-molecule microarray, 635/667 nm fluorescence, primary screen (AID 1132). The conditions noted are these: 635 nm fluorescence, higher = more signal.
In experiment [14] the target is Fibroblast growth factor 2 (Homo sapiens) (UniProt P09038). In words: basic fibroblast growth factor binding to printed compounds – biochemical, small-molecule microarray, 635/667 nm fluorescence, primary screen (AID 1133). The conditions noted are these: FGF2, fluorescence 635/667, higher = more signal.
Fibroblast growth factor 2 (Homo sapiens), sequence (P09038 whole entry, looked up): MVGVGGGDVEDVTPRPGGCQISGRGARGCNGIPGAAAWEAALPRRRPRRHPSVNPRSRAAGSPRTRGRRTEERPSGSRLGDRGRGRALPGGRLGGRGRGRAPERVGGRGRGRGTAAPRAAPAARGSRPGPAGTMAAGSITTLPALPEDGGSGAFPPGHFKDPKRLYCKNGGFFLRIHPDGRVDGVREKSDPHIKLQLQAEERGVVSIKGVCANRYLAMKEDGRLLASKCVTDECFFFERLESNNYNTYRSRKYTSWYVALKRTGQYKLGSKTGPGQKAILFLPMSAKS
Experiment [15] is described as follows: JC-1 mitochondrial potential readout, lung cancer cells – cell-based, A549, JC-1 fluorescence, basal, 24 h, 100 nL, profiling panel (AID 1138).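 Further: A549 lung adenocarcinoma cells under basal conditions with no added stimulus; test concentration not given here.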 The conditions noted are these: higher = more signal.
The test system of a further experiment is Lefty1. The experiment can be described thus: Lefty1 protein binding to printed compounds – biochemical, small-molecule microarray, 635/667 nm fluorescence, primary screen (AID 1139). The conditions noted are these: fluorescence 635/667, higher = more signal.
In experiment [16] the test system is wheat germ agglutinin (Triticum aestivum), Alexa647-labelled. In words: Alexa647-WGA lectin binding to printed small molecules – biochemical, small-molecule microarray, 635/667 nm fluorescence, artefact control for SMM control-protein annotation, profiling panel (AID 1140).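 Further: score merges 667 nm feature emission with signal to noise over triplicate slides.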 The conditions noted are these: WGA-A647 binding, 635 nm fluorescence, higher = more signal.

The target in experiment [17] is Luciferin 4-monooxygenase (Photinus pyralis) (UniProt P08659). The experiment can be described thus: inhibition of purified Photinus pyralis luciferase – biochemical, luminescence, purified enzyme, 2006 set, primary screen (AID 1141).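 Further: cell-free assay with purified firefly luciferase at 100 ng per well in PBS; test concentration not given here.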 The conditions noted are these: purified firefly luciferase, SteadyGlo luminescence, 30 min; higher = more signal, called active from +8 up or from −8 down.
Luciferin 4-monooxygenase (Photinus pyralis), sequence (P08659 whole entry, looked up): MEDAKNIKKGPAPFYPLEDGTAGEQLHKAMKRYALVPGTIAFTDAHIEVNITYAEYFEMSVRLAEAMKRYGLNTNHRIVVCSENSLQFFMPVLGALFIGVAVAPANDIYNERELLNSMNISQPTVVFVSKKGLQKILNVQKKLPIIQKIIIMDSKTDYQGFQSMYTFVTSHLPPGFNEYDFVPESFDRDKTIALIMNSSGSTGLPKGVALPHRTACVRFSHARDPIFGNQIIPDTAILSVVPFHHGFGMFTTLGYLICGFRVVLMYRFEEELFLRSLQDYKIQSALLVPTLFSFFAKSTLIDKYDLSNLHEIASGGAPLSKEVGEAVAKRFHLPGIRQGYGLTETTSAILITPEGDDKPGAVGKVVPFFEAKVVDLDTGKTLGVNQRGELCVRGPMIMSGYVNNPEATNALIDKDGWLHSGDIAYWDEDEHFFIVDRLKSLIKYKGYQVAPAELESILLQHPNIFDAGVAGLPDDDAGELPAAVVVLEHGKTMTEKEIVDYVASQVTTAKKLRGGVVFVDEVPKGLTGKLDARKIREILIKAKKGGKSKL

Calls of active or inactive are those of the source.

Focal adhesion kinase 1 (Homo sapiens), sequence (Q05397 whole entry, looked up): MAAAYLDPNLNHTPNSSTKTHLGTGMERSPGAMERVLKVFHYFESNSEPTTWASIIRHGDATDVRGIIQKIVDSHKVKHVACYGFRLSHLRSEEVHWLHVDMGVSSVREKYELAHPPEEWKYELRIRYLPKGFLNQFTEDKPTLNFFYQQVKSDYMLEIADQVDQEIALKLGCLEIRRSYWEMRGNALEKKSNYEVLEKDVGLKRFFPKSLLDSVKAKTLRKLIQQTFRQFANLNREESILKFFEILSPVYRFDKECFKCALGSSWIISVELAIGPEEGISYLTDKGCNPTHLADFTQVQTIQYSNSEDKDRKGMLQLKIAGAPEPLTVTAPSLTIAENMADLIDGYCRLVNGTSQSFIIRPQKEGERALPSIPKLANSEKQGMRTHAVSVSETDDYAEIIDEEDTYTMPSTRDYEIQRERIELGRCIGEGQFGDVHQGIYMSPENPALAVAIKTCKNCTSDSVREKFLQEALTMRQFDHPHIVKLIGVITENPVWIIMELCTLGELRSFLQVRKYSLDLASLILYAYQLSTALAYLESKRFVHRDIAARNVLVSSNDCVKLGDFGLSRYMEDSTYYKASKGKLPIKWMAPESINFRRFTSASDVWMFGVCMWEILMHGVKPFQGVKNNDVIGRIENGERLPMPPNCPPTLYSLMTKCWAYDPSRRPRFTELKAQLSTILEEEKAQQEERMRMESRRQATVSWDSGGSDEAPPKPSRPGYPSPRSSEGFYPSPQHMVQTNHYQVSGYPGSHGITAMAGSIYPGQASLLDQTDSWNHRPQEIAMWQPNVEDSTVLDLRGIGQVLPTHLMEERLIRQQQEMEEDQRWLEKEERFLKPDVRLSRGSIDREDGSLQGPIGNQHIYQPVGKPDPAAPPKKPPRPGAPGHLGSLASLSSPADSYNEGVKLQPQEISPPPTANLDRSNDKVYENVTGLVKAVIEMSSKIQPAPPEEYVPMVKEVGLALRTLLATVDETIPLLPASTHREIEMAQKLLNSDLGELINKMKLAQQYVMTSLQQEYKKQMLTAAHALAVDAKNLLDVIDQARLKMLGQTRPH
Follistatin (Homo sapiens), sequence (P19883 whole entry, looked up): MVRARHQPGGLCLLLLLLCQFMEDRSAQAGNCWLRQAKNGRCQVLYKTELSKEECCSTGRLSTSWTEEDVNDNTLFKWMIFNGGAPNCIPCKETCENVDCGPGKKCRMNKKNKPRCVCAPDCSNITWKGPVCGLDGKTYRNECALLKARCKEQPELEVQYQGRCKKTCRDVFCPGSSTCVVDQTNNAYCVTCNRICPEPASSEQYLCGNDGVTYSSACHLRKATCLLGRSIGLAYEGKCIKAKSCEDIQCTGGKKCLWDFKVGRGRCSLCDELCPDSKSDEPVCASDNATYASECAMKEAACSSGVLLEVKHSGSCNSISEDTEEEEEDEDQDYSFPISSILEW
Albumin (Bos taurus), sequence (P02769 whole entry, looked up): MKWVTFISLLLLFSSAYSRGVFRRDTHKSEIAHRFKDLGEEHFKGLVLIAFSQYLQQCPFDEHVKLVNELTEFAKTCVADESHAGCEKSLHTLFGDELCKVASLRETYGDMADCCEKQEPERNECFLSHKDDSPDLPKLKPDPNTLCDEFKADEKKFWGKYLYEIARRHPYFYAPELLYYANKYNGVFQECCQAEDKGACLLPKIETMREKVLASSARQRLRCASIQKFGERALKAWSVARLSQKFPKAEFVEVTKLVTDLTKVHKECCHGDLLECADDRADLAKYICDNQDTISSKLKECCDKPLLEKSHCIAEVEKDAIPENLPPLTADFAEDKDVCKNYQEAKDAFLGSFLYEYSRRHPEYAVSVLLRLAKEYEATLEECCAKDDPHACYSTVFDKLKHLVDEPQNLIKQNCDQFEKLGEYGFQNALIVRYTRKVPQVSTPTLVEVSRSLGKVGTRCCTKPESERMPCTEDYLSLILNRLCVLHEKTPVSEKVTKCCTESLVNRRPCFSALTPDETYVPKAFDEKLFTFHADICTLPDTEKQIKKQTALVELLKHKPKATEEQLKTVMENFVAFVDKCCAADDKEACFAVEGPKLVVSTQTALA

`CCN1C(=O)[C@H]2[C@H]3[C@H](O)[C@H](O)CC(=NOCC=C(C)CCC=C(C)C)[C@H]3CC[C@H]2C1=O`: the composite z-score with Albumin (Bos taurus) is -1.33; in experiment [2] it was 0.0876; in experiment [3], -0.182; in experiment [4] it was 0.578; in [5], 0.41; in experiment [6], 0.714. Besides, the composite z-score in the experiment with Sam68 (KHDRBS1) was 1.3; in experiment [7], 1.3; in [8], -0.0616; in experiment [9] it was 0.918; in experiment [10], 1.1; in experiment [11] it was 0.123. In addition, the composite z-score was 0.0065 in [12]; 1.26 in [13]; 1.51 in experiment [14]; 1.58 in the experiment with Lefty1; -0.207 in [16]. Further, the composite Z-score in experiment [1] was -0.768 (inactive). Further, the z-score is -0.298 in experiment [15] and -0.279 (inactive) in [17].

On to `Cc1ccc(F)cc1S(=O)(=O)N[C@@H]1CCN(Cc2ccc(CC(C)C)cc2)C1`, for which the composite z-score in the experiment with Albumin (Bos taurus) is 0.118; in experiment [2], -0.249; in [3] it was -0.208; in [4], 0.013; in experiment [5], 0.193; in experiment [6] it was 0.172. For the same molecule, the composite z-score was 0.499 in the experiment on Sam68 (KHDRBS1); 0.266 in experiment [7]; -1.47 in experiment [8]; -0.016 in experiment [9]; -0.381 in experiment [10]; 0.132 in experiment [11]. For the same molecule, the composite z-score is 0.129 in [12]; 0.111 in experiment [13]; -0.367 in [14]; 0.163 with Lefty1; 0.0831 in [16]. In experiment [1], the composite Z-score was -0.316 (inactive). The z-score in experiment [15] is -0.391; in experiment [17], 0.886 (inactive).

Consider `CC(C)(C)N1C(=O)[C@H]2[C@H]3[C@H](O)[C@H](O)CC(=NOCc4ccccc4)[C@@H]3CC[C@H]2C1=O`, for which the composite z-score with Albumin (Bos taurus) is 0.8; in [2] it was 0.111; in [3] it was -0.131; in experiment [4], 0.675; in experiment [5], 0.384; in experiment [6], 0.532. Further, the composite z-score in the experiment on Sam68 (KHDRBS1) is 1.17; in experiment [7] it was 0.831; in experiment [8], 0.694; in experiment [9] it was 0.94; in [10], 0.808; in experiment [11] it was -0.0913. In addition, the composite z-score in experiment [12] came out at 0.921; in experiment [13] it was 0.785; in [14] it was 0.742; in the experiment with Lefty1, 0.744; in [16], 0.441. In addition, the composite Z-score in experiment [1] is 0.588 (inactive). Moreover, the values for the z-score in [15] and in experiment [17] were 0.0533 and -1 (inactive), respectively.

Regarding `CCOC(=O)[C@H](Cc1ccccc1)NC(=O)CCC1CC(OC(=O)NCc2ccc3c(c2)OCO3)CC2(CCCC(COC(=O)NCC3CCCCC3)O2)O1` (stereo not given in full), the composite z-score is 0.276 with Albumin (Bos taurus); 0.0525 in experiment [2]; -0.0891 in experiment [3]; 0.579 in [4]; 0.575 in experiment [5]; -0.243 in [6]. Besides, the composite z-score in the experiment on Sam68 (KHDRBS1) was 1.3; in [7], 0.799; in experiment [8] it was 1.06; in experiment [9] it was 0.273; in experiment [10], 1.18; in experiment [11], 0.188. The composite z-score in experiment [12] is 0.91; in [13], 0.904; in experiment [14] it was 0.48; in the experiment with Lefty1, 0.876; in [16] it was 0.206. In [1], the composite Z-score was 0.236 (inactive). In addition, the figures for the z-score in experiment [15] and in experiment [17] were 0.491 and 0.986 (inactive), respectively.

With `CC[C@@H](c1ccccc1)n1c(=O)n2n(c1=O)[C@H]1[C@H](O)[C@@H]3O[C@@H]3C(=NOCC(C)C)[C@H]1CC2`, the composite z-score with Albumin (Bos taurus) was -0.231; in [2] it was -0.0189; in [3] it was -0.0986; in [4], 0.308; in [5], 0.0644; in experiment [6], 0.422. For the same molecule, the composite z-score is 0.362 in the experiment on Sam68 (KHDRBS1); -0.086 in [7]; 0.0275 in experiment [8]; 0.356 in experiment [9]; 0.0566 in [10]; -0.267 in experiment [11]. Further, the composite z-score in experiment [12] is -0.203; in experiment [13], 0.38; in experiment [14], 0.0571; in the experiment on Lefty1 it was 0.542; in [16], -0.0401. The composite Z-score in experiment [1] was -0.0127 (inactive). Besides, the z-score in experiment [15] was -0.492; in [17] it was 0.292 (inactive).
